{"source": "the supplement of paper PMC8728848", "binders": {"B1": {"name": "Cohesin-marm-DC-ASGPR (protein)", "chain": "LDITSHHHHHHDDLDAVRIKVDTVNAKPGDTVRIPVRFSGIPSKGIANCDFVYSYDPNVLEIIEIEPGDIIVDPNPDKSFDTAVYPDRKIIVFLFAEDSGTGAYAITKDGVFATIVAKVKEGAPNGLSVIKFVEVGGFANNDLVEQKTQFFDGGVNVGDTTEPATPTTPVTTPTTTDDLDAASSKFQRDLVTLRTDFSNFTSNTLAEIQALTSQGSSLQETIASLKAEVEGHKQELQAGASELQEHNKQKAHLGRCPHTCVCPSSFVCVPVHSEILLRVQQLVQDLNKLSCQVAILKNNATTERTCCPINWVEHQGSCYWFSRSGKTWPEAERYCQLENTHLVVINSREEQNFVQAHLGSAYTWMGLSDPEGVWKWVDGTDYSSGFQNWKPGQPDDWQGHGLGGGEDCAHFHPDGRWNDDVCQRSYHWVCEAGLTQASQDSHAS"}}, "test_in_all_cases": "glycan array binding signal (z-score within array); higher = stronger binding", "settings_in_all_cases": "glycan notation: IUPAC condensed, linker removed", "key": {"[1]": {"target": "GlcNAc(b1-2)[GlcNAc(b1-4)]Man(a1-3)[GlcNAc(b1-4)][GlcNAc(b1-2)Man(a1-6)]Man(b1-4)GlcNAc(b1-4)GlcNAc", "summary_of_the_method": "(§1)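 Glycan array data were curated from 3228 arrays in the Consortium for Functional Glycomics database and kept only where the protein sequence was available. Glycan names were converted to IUPAC-condensed notation, and columns mapping to the same glycan were averaged. The binding signal is a within-array Z-score, averaged across arrays of the same protein sequence at different concentrations or buffers and across linkers. Negative Z-scores can be read as non-binding.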"}, "[2]": {"target": "GlcNAc(b1-2)[GlcNAc(b1-4)]Man(a1-3)[GlcNAc(b1-4)][GlcNAc(b1-2)[GlcNAc(b1-6)]Man(a1-6)]Man(b1-4)GlcNAc(b1-4)[Fuc(a1-6)]GlcNAc", "summary_of_the_method": "as §1"}, "[3]": {"target": "GlcNAc(b1-2)[GlcNAc(b1-6)]Man(a1-6)[GlcNAc(b1-2)Man(a1-3)]Man(b1-4)GlcNAc(b1-4)[Fuc(a1-6)]GlcNAc", "summary_of_the_method": "as §1"}, "[4]": {"target": "GlcNAc(b1-2)[GlcNAc(b1-6)]Man(a1-6)[GlcNAc(b1-4)][GlcNAc(b1-2)Man(a1-3)]Man(b1-4)GlcNAc(b1-4)GlcNAc", "summary_of_the_method": "as §1"}, "GlcNAc(b1-3)Gal": {"target": "GlcNAc(b1-3)Gal", "summary_of_the_method": "as §1"}, "GlcNAc(b1-3)GalNAc": {"target": "GlcNAc(b1-3)GalNAc", "summary_of_the_method": "as §1"}, "[5]": {"target": "GlcNAc(b1-3)[GlcNAc(b1-6)]Gal(b1-4)GlcNAc", "summary_of_the_method": "as §1"}, "[6]": {"target": "GlcNAc(b1-3)[GlcNAc(b1-6)]GalNAc", "summary_of_the_method": "as §1"}, "GlcNAc(b1-6)GalNAc": {"target": "GlcNAc(b1-6)GalNAc", "summary_of_the_method": "as §1"}, "[7]": {"target": "Man(a1-2)Man(a1-6)[Man(a1-3)]Man(a1-6)[Man(a1-2)Man(a1-2)Man(a1-3)]Man(b1-4)GlcNAc(b1-4)GlcNAc", "summary_of_the_method": "as §1"}, "[8]": {"target": "Man(a1-3)[Man(a1-6)]Man(b1-4)GlcNAc(b1-4)[Fuc(a1-6)]GlcNAc", "summary_of_the_method": "as §1"}, "[9]": {"target": "Neu5Ac(a2-3)Gal(b1-3)GalNAc6S", "summary_of_the_method": "as §1"}, "[10]": {"target": "Neu5Ac(a2-3)Gal(b1-3)GlcNAc(b1-4)Gal(b1-4)Glc", "summary_of_the_method": "as §1"}, "[11]": {"target": "Neu5Ac(a2-3)Gal(b1-3)GlcNAc6S", "summary_of_the_method": "as §1"}, "[12]": {"target": "Neu5Ac(a2-3)Gal(b1-3)[GlcNAc(b1-6)]GalNAc", "summary_of_the_method": "as §1"}, "[13]": {"target": "Neu5Ac(a2-3)Gal(b1-4)GlcNAc(b1-3)Gal(b1-4)GlcNAc(b1-3)Gal(b1-4)GlcNAc", "summary_of_the_method": "as §1"}, "[14]": {"target": "Neu5Ac(a2-3)Gal(b1-4)GlcNAc(b1-3)Gal(b1-4)GlcNAc(b1-6)[Gal(b1-3)]GalNAc", "summary_of_the_method": "as §1"}, "[15]": {"target": "Neu5Ac(a2-3)Gal(b1-4)GlcNAc(b1-3)[Neu5Ac(a2-3)Gal(b1-4)GlcNAc(b1-6)]GalNAc", "summary_of_the_method": "as §1"}, "[16]": {"target": "Neu5Ac(a2-3)Gal(b1-4)GlcNAc(b1-6)GalNAc", "summary_of_the_method": "as §1"}, "[17]": {"target": "Neu5Ac(a2-3)Gal(b1-4)[Fuc(a1-3)]GlcNAc(b1-3)Gal(b1-4)GlcNAc", "summary_of_the_method": "as §1"}, "Neu5Ac(a2-3)GalNAc": {"target": "Neu5Ac(a2-3)GalNAc", "summary_of_the_method": "as §1"}, "[18]": {"target": "Neu5Ac(a2-6)Gal(b1-4)GlcNAc(b1-2)Man(a1-3)[GlcNAc(b1-4)][Neu5Ac(a2-6)Gal(b1-4)GlcNAc(b1-2)Man(a1-6)]Man(b1-4)GlcNAc(b1-4)GlcNAc", "summary_of_the_method": "as §1"}, "[19]": {"target": "Neu5Ac(a2-6)Gal(b1-4)GlcNAc(b1-2)Man(a1-3)[Neu5Ac(a2-6)Gal(b1-4)GlcNAc(b1-2)Man(a1-6)]Man(b1-4)GlcNAc(b1-4)GlcNAc", "summary_of_the_method": "as §1"}, "[20]": {"target": "Neu5Ac(a2-6)Gal(b1-4)GlcNAc(b1-2)Man(a1-6)[Man(a1-3)]Man(b1-4)GlcNAc(b1-4)GlcNAc", "summary_of_the_method": "as §1"}, "[21]": {"target": "Neu5Ac(a2-6)Gal(b1-4)GlcNAc(b1-3)Gal(b1-4)GlcNAc(b1-6)[Gal(b1-3)]GalNAc", "summary_of_the_method": "as §1"}, "[22]": {"target": "Neu5Ac(a2-6)GlcNAc(b1-4)GlcNAc(b1-4)GlcNAc", "summary_of_the_method": "as §1"}, "[23]": {"target": "Neu5Ac(a2-8)Neu5Ac(a2-3)Gal(b1-3)GalNAc(b1-4)[Neu5Ac(a2-8)Neu5Ac(a2-3)]Gal(b1-4)Glc", "summary_of_the_method": "as §1"}, "[24]": {"target": "Neu5Ac(a2-8)Neu5Ac(a2-3)[GalNAc(b1-4)]Gal(b1-4)Glc", "summary_of_the_method": "as §1"}, "[25]": {"target": "Neu5Ac(a2-8)Neu5Ac(a2-8)Neu5Ac(a2-3)[Gal(b1-3)GalNAc(b1-4)]Gal(b1-4)Glc", "summary_of_the_method": "as §1"}, "[26]": {"target": "Neu5Ac(a2-8)Neu5Ac(a2-8)Neu5Ac(a2-8)Neu5Ac(a2-3)[GalNAc(b1-4)]Gal(b1-4)Glc", "summary_of_the_method": "as §1"}, "[27]": {"target": "Neu5Gc(a2-3)Gal(b1-3)GlcNAc", "summary_of_the_method": "as §1"}}, "note": "About 410 targets per protein were measured; listed, in parts, are those with the strongest signals and a random draw of the rest.", "data": [{"binder": "B1", "values": [{"measurement": "glycan array binding signal (z-score)", "setting": "[1]", "value": -0.278}, {"measurement": "glycan array binding signal (z-score)", "setting": "[2]", "value": -0.313}, {"measurement": "glycan array binding signal (z-score)", "setting": "[3]", "value": -0.298}, {"measurement": "glycan array binding signal (z-score)", "setting": "[4]", "value": -0.311}, {"measurement": "glycan array binding signal (z-score)", "setting": "GlcNAc(b1-3)Gal", "value": -0.306}, {"measurement": "glycan array binding signal (z-score)", "setting": "GlcNAc(b1-3)GalNAc", "value": -0.287}, {"measurement": "glycan array binding signal (z-score)", "setting": "[5]", "value": -0.313}, {"measurement": "glycan array binding signal (z-score)", "setting": "[6]", "value": -0.291}, {"measurement": "glycan array binding signal (z-score)", "setting": "GlcNAc(b1-6)GalNAc", "value": 4.74}, {"measurement": "glycan array binding signal (z-score)", "setting": "[7]", "value": -0.287}, {"measurement": "glycan array binding signal (z-score)", "setting": "[8]", "value": -0.31}, {"measurement": "glycan array binding signal (z-score)", "setting": "[9]", "value": -0.245}, {"measurement": "glycan array binding signal (z-score)", "setting": "[10]", "value": -0.303}, {"measurement": "glycan array binding signal (z-score)", "setting": "[11]", "value": -0.277}, {"measurement": "glycan array binding signal (z-score)", "setting": "[12]", "value": -0.303}, {"measurement": "glycan array binding signal (z-score)", "setting": "[13]", "value": -0.288}, {"measurement": "glycan array binding signal (z-score)", "setting": "[14]", "value": -0.307}, {"measurement": "glycan array binding signal (z-score)", "setting": "[15]", "value": -0.311}, {"measurement": "glycan array binding signal (z-score)", "setting": "[16]", "value": 4.81}, {"measurement": "glycan array binding signal (z-score)", "setting": "[17]", "value": -0.244}, {"measurement": "glycan array binding signal (z-score)", "setting": "Neu5Ac(a2-3)GalNAc", "value": -0.309}, {"measurement": "glycan array binding signal (z-score)", "setting": "[18]", "value": -0.308}, {"measurement": "glycan array binding signal (z-score)", "setting": "[19]", "value": -0.126}, {"measurement": "glycan array binding signal (z-score)", "setting": "[20]", "value": -0.314}, {"measurement": "glycan array binding signal (z-score)", "setting": "[21]", "value": -0.308}, {"measurement": "glycan array binding signal (z-score)", "setting": "[22]", "value": -0.312}, {"measurement": "glycan array binding signal (z-score)", "setting": "[23]", "value": -0.296}, {"measurement": "glycan array binding signal (z-score)", "setting": "[24]", "value": 3.43}, {"measurement": "glycan array binding signal (z-score)", "setting": "[25]", "value": -0.305}, {"measurement": "glycan array binding signal (z-score)", "setting": "[26]", "value": 5.27}, {"measurement": "glycan array binding signal (z-score)", "setting": "[27]", "value": -0.264}]}]}
